Test results published in the supplement of paper PMC10849652.
About 7,900 targets were measured; listed, in parts, are those with a hit and a random draw of the rest. About 0.6% of all pairs of compound and target were hits.

Experiments:
Assay in all cases: log2 fold change, soluble protein after heating vs DMSO (PISA); higher = thermal stabilisation; K562 cells, 10 uM, 30 min; active = over 0.2 and 3.5 SD of the protein, either way, in both replicates (recomputed)
saracatinib = compound: CN1CCN(CCOc2cc(OC3CCOCC3)c3c(Nc4c(Cl)ccc5c4OCO5)ncnc3c2)CC1 [saracatinib]
In short: (§1)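 K562 cells at 2×10^6 cells/mL were treated with 10 μM compound for 30 min. Aliquots were heated for 3 min across 48°C-58°C, pooled, and extracted in PBS with 0.5% NP-40 at 4°C; soluble protein was the supernatant after 21,000xg for 90 min. Soluble protein was quantified by TMTpro 16plex LC-MS/MS with channel sums equalised, and reported as log2 fold change in thermal stability against DMSO controls, with values from duplicates.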

sotrastaurin = compound: CN1CCN(c2nc(C3=C(c4c[nH]c5ccccc45)C(=O)NC3=O)c3ccccc3n2)CC1 [sotrastaurin]
In short: as §1

alvocidib = compound: CN1CC[C@H](c2c(O)cc(O)c3c(=O)cc(-c4ccccc4Cl)oc23)[C@H](O)C1 [alvocidib]
In short: as §1

Tubastatin A = compound: CN1CCc2c(c3ccccc3n2Cc2ccc(C(=O)NO)cc2)C1 [Tubastatin A]
In short: as §1

[1] = compound: CNC(=O)C1=CC=CC=C1NC2=NC(=NC=C2Cl)NC3=C(C=C(C=C3)N4CCOCC4)OC
In short: as §1

defactinib = compound: CNC(=O)c1ccc(Nc2ncc(C(F)(F)F)c(NCc3nccnc3N(C)S(C)(=O)=O)n2)cc1 [defactinib]
In short: as §1

rucaparib = compound: CNCc1ccc(-c2[nH]c3cc(F)cc4c3c2CCNC4=O)cc1 [rucaparib]
In short: as §1

[2] = compound: CNc1nc(-c2ccc3c(N)n[nH]c3c2)cc(N2C[C@@H](C(=O)NC3CCCCC3)CC[C@H]2C)n1
In short: as §1

encorafenib = compound: COC(=O)N[C@@H](C)CNc1nccc(-c2cn(C(C)C)nc2-c2cc(Cl)cc(NS(C)(=O)=O)c2F)n1 [encorafenib]
In short: as §1

[3] = compound: COC(=O)[C@H](CCSC)NC(=O)C1=C(C=C(C=C1)NC[C@H](CS)N)C2=CC=CC=C2
In short: as §1

[4] = compound: COC1=CC=C(C=C1)CN2C=CC3=C2C=C(C=C3)C(=O)NO
In short: as §1

filanesib = compound: CON(C)C(=O)N1N=C(c2cc(F)ccc2F)S[C@@]1(CCCN)c1ccccc1 [filanesib]
In short: as §1

zotarolimus = compound: CO[C@H]1C[C@@H]2CC[C@@H](C)[C@@](O)(O2)C(=O)C(=O)N2CCCC[C@H]2C(=O)O[C@H]([C@H](C)C[C@@H]2CC[C@H](n3cnnn3)[C@H](OC)C2)CC(=O)[C@H](C)/C=C(\C)[C@@H](O)[C@@H](OC)C(=O)[C@H](C)C[C@H](C)/C=C/C=C/C=C/1C [zotarolimus]
In short: as §1

idasanutlin = compound: COc1cc(C(=O)O)ccc1NC(=O)[C@@H]1N[C@@H](CC(C)(C)C)[C@](C#N)(c2ccc(Cl)cc2F)[C@H]1c1cccc(Cl)c1F [idasanutlin]
In short: as §1

alisertib = compound: COc1cc(Nc2ncc3c(n2)-c2ccc(Cl)cc2C(c2c(F)cccc2OC)=NC3)ccc1C(=O)O [alisertib]
In short: as §1

[5] = compound: COc1cc2nc(-c3cc(F)ccc3O)nc(N[C@@H]3CNC[C@H]3C(C)(C)O)c2cc1OC
In short: as §1

gefitinib = compound: COc1cc2ncnc(Nc3ccc(F)c(Cl)c3)c2cc1OCCCN1CCOCC1 [gefitinib]
In short: as §1

[6] = compound: COc1cccc2cc(-c3nc([C@H]4CC[C@H](C(=O)O)CC4)n4ncnc(N)c34)[nH]c12
In short: as §1

lapatinib = compound: CS(=O)(=O)CCNCc1ccc(-c2ccc3ncnc(Nc4ccc(OCc5cccc(F)c5)c(Cl)c4)c3c2)o1 [lapatinib]
In short: as §1

pictilisib = compound: CS(=O)(=O)N1CCN(Cc2cc3nc(-c4cccc5[nH]ncc45)nc(N4CCOCC4)c3s2)CC1 [pictilisib]
In short: as §1

Measured: log2 fold change

CDK9 isoform 2 (UniProt P50750)
inactive: saracatinib -0.028 | sotrastaurin -0.018 | Tubastatin A 0.01 | [1] -0.07 | defactinib 0.03 | rucaparib 0.084 | [2] 0.036 | encorafenib 0.079 | [3] -0.091 | [4] -0.103 | filanesib 0.154 | zotarolimus 0.015 | idasanutlin 0.114 | alisertib -0.093 | [5] -0.182 | gefitinib -0.031 | [6] -0.067 | lapatinib -0.055 | pictilisib 0.014
active: alvocidib 0.405

CPSF3 (UniProt Q9UKF6)
inactive: saracatinib 0.009 | sotrastaurin -0.086 | alvocidib -0.052 | Tubastatin A 0.04 | [1] 0.07 | defactinib -0.098 | rucaparib -0.011 | [2] -0.049 | encorafenib 0.03 | [3] -0.009 | [4] -0.063 | filanesib 0.033 | zotarolimus 0.011 | idasanutlin -0.007 | alisertib -0.067 | [5] -0.021 | gefitinib 0 | [6] -0.012 | lapatinib 0.009 | pictilisib -0.025

CDC42SE1 (UniProt Q9NRR8)
Sequence of UniProt Q9NRR8 (Q9NRR8 whole entry, looked up): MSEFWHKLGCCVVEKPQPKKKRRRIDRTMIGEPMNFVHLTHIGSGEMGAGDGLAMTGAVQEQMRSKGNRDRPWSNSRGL
active: Tubastatin A -0.562
inactive: saracatinib 0.074 | sotrastaurin -0.033 | alvocidib -0.019 | [1] 0.228 | defactinib -0.041 | rucaparib 0.087 | [2] 0.01 | encorafenib -0.032 | [3] 0.077 | [4] -0.011 | filanesib -0.049 | zotarolimus 0 | idasanutlin -0.093 | alisertib 0.003 | [5] 0.036 | gefitinib -0.025 | [6] -0.168 | lapatinib -0.088

CAMK2G isoform 6 (UniProt Q13555)
Sequence of UniProt Q13555 (Q13555 whole entry, looked up): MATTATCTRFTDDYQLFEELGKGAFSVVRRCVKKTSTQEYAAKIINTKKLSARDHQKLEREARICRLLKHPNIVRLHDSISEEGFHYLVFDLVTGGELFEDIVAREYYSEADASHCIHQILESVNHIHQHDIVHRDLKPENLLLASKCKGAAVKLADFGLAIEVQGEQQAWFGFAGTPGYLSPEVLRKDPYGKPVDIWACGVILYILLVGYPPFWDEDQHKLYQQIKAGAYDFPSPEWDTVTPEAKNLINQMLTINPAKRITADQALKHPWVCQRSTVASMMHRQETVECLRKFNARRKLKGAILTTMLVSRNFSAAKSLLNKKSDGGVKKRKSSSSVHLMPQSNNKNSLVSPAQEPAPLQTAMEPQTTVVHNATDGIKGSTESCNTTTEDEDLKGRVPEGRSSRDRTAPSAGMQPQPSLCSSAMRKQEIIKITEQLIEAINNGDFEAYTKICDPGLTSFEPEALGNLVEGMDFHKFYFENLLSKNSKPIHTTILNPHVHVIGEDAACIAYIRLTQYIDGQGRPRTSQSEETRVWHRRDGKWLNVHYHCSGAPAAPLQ
inactive: saracatinib -0.005 | sotrastaurin -0.088 | alvocidib 0.123 | Tubastatin A -0.012 | [1] 0.25 | defactinib 0.14 | rucaparib 0.061 | [2] 0.129 | encorafenib 0 | [3] -0.074 | [4] -0.018 | filanesib 0.269 | zotarolimus 0.039 | idasanutlin -0.101 | alisertib -0.173 | [5] -0.032 | gefitinib -0.006 | [6] -0.204 | lapatinib 0.12 | pictilisib 0.141

COA6 isoform 2 (UniProt Q5JTJ3)
Sequence of UniProt Q5JTJ3 (Q5JTJ3 whole entry, looked up): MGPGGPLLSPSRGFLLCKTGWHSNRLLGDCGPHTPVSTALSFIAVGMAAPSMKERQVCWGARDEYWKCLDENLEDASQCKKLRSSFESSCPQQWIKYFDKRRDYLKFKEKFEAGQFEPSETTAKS
inactive: saracatinib 0.175 | sotrastaurin 0.063 | alvocidib 0.012 | Tubastatin A 0.07 | [1] 0.354 | defactinib -0.022 | rucaparib -0.068 | [2] 0.138 | encorafenib -0.055 | [3] 0.072 | [4] 0.02 | filanesib -0.029 | zotarolimus 0.019 | idasanutlin -0.052 | alisertib 0.002 | [5] -0.042 | gefitinib -0.003 | [6] 0.022 | lapatinib -0.017 | pictilisib -0.006

CDK11B (UniProt P21127)
inactive: saracatinib -0.039 | sotrastaurin 0.035 | alvocidib 0.157 | Tubastatin A 0.137 | [1] -0.098 | defactinib -0.162 | rucaparib -0.323 | [2] -0.052 | encorafenib 0.077 | [3] -0.039 | [4] -0.253 | filanesib -0.009 | zotarolimus -0.046 | idasanutlin -0.094 | alisertib 0.011 | [5] 0.151 | gefitinib 0.095 | [6] 0.097 | lapatinib -0.069 | pictilisib -0.057

CLPP (UniProt Q16740)
Sequence of UniProt Q16740 (Q16740 whole entry, looked up): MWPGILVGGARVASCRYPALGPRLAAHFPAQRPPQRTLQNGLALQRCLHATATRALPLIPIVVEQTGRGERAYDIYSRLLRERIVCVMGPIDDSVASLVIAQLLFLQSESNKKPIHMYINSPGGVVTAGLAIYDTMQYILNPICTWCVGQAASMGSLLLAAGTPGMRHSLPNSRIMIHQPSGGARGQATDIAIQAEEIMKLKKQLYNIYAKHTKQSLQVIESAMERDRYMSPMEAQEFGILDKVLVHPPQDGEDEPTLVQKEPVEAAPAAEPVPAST
inactive: saracatinib 0 | sotrastaurin 0.009 | alvocidib -0.011 | Tubastatin A 0.067 | [1] 0.054 | defactinib -0.017 | rucaparib 0.026 | [2] -0.028 | encorafenib -0.077 | [3] -0.038 | [4] -0.03 | filanesib -0.017 | zotarolimus 0 | idasanutlin -0.038 | alisertib -0.091 | [5] 0.011 | gefitinib 0.01 | [6] 0.021 | lapatinib -0.034

CCZ1 (UniProt P86791)
inactive: saracatinib 0.079 | sotrastaurin -0.003 | alvocidib -0.052 | Tubastatin A -0.016 | [1] 0.012 | defactinib -0.018 | rucaparib -0.006 | [2] -0.025 | encorafenib -0.01 | [3] -0.019 | [4] 0.052 | filanesib -0.062 | zotarolimus 0.044 | idasanutlin -0.015 | alisertib -0.072 | [5] -0.036 | gefitinib 0.013 | [6] 0.018 | lapatinib -0.005 | pictilisib -0.047

CNOT1 (UniProt A5YKK6)
inactive: saracatinib -0.025 | sotrastaurin -0.087 | alvocidib -0.051 | Tubastatin A -0.003 | [1] 0.03 | defactinib -0.057 | rucaparib 0.077 | [2] 0.024 | encorafenib 0.074 | [3] -0.031 | [4] 0.002 | filanesib -0.019 | zotarolimus 0.02 | idasanutlin -0.032 | alisertib -0.022 | [5] 0.053 | gefitinib -0.021 | [6] -0.031 | lapatinib 0.02 | pictilisib -0.046

CLUH (UniProt O75153)
Sequence of UniProt O75153 (O75153 whole entry, looked up): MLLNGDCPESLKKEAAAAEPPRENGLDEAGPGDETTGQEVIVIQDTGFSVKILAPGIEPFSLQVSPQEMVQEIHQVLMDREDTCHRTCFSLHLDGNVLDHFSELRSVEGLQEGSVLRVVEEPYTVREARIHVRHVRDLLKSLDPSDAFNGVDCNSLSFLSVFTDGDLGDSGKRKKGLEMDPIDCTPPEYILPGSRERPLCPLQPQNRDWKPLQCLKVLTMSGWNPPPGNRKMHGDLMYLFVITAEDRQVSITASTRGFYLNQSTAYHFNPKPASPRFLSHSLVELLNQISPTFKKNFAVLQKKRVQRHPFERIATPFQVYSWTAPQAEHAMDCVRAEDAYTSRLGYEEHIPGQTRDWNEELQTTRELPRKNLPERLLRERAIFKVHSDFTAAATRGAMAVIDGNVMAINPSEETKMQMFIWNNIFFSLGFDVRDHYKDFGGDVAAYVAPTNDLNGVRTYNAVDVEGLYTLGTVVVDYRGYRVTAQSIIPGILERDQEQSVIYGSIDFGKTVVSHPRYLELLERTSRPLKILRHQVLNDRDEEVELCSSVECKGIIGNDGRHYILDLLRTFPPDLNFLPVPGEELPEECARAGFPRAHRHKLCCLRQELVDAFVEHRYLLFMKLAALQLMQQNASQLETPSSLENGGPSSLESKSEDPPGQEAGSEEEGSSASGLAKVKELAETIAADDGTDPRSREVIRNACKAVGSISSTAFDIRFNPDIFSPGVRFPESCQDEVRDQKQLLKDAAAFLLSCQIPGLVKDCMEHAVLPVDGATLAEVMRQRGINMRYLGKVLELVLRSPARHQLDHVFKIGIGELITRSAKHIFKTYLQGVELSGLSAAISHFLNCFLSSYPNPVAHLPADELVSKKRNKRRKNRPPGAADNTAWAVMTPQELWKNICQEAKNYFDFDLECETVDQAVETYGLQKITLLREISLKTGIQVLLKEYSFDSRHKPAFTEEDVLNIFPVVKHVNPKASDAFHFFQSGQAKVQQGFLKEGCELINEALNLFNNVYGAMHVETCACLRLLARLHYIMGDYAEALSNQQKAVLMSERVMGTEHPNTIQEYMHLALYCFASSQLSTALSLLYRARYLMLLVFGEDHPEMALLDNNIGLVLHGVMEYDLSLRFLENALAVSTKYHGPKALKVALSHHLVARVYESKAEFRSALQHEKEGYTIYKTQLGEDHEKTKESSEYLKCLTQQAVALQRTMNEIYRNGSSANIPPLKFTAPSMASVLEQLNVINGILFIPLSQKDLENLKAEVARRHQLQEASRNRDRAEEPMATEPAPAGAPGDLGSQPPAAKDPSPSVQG
inactive: saracatinib -0.032 | sotrastaurin -0.141 | alvocidib -0.006 | Tubastatin A 0.033 | [1] -0.049 | defactinib -0.04 | rucaparib 0.239 | [2] 0.133 | encorafenib -0.044 | [3] -0.046 | [4] -0.026 | filanesib 0.07 | zotarolimus 0.028 | idasanutlin -0.074 | alisertib -0.072 | [5] -0.022 | gefitinib -0.001 | [6] -0.152 | lapatinib 0.006

CNOT7 (UniProt Q9UIV1)
Sequence of UniProt Q9UIV1 (Q9UIV1 whole entry, looked up): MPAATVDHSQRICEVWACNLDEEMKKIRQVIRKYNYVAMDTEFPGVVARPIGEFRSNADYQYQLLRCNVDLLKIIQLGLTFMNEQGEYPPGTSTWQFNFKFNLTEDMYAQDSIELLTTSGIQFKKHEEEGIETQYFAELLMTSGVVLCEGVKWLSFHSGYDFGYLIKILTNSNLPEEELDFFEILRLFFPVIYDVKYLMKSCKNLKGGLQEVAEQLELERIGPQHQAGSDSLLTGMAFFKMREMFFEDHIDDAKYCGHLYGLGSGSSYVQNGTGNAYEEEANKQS
inactive: saracatinib 0.008 | sotrastaurin -0.044 | alvocidib -0.091 | Tubastatin A 0.004 | [1] -0.035 | defactinib 0.018 | rucaparib 0.051 | [2] 0.104 | encorafenib 0.113 | [3] -0.109 | [4] -0.032 | filanesib 0.012 | zotarolimus 0.018 | idasanutlin -0.008 | alisertib -0.011 | [5] 0.233 | gefitinib 0.134 | [6] -0.067 | lapatinib -0.036 | pictilisib 0.001

CHMP4B (UniProt Q9H444)
Sequence of UniProt Q9H444 (Q9H444 whole entry, looked up): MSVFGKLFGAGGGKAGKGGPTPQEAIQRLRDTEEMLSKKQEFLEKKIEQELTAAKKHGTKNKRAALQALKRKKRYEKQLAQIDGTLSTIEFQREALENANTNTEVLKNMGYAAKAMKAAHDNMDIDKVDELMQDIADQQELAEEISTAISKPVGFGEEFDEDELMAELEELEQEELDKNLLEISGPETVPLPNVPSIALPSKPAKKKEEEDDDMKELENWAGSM
inactive: saracatinib 0.021 | sotrastaurin -0.061 | alvocidib 0.017 | Tubastatin A -0.024 | [1] -0.026 | defactinib -0.017 | rucaparib 0.02 | [2] -0.019 | encorafenib -0.055 | [3] 0.054 | [4] -0.101 | filanesib -0.106 | zotarolimus -0.015 | idasanutlin 0.034 | alisertib -0.036 | [5] 0.044 | gefitinib -0.005 | [6] 0.08 | lapatinib -0.09 | pictilisib -0.094

CCNB1 (UniProt P14635)
Sequence of UniProt P14635 (P14635 whole entry, looked up): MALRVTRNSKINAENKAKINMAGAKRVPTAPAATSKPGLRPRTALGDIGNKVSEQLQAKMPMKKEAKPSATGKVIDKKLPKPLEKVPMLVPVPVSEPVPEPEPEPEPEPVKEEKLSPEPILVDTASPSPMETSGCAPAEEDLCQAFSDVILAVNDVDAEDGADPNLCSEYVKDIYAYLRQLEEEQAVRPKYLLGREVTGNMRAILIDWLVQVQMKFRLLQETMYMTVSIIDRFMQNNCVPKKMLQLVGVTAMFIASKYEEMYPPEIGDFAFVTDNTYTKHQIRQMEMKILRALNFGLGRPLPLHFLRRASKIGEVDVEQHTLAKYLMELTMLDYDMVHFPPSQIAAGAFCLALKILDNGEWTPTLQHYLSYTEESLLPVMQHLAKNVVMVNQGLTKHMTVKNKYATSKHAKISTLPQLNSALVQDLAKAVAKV
inactive: saracatinib -0.005 | sotrastaurin 0.02 | alvocidib -0.006 | Tubastatin A -0.018 | [1] -0.051 | defactinib -0.065 | rucaparib -0.025 | [2] -0.034 | encorafenib -0.002 | [3] 0.035 | [4] -0.006 | filanesib -0.035 | zotarolimus -0.009 | idasanutlin 0.003 | alisertib -0.061 | [5] 0.015 | gefitinib -0.009 | [6] 0.017 | lapatinib -0.044 | pictilisib 0.002

CALB1 (UniProt P05937)
Sequence of UniProt P05937 (P05937 whole entry, looked up): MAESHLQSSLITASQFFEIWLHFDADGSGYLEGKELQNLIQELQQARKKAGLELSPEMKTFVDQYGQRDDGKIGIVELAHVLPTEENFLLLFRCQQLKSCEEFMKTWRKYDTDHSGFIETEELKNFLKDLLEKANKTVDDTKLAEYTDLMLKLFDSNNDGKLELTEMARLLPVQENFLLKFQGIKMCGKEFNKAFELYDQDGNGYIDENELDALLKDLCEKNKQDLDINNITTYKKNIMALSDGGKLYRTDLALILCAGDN
inactive: saracatinib 0.033 | sotrastaurin 0.008 | alvocidib 0.034 | Tubastatin A -0.026 | [1] 0.02 | defactinib 0.013 | rucaparib -0.07 | [2] -0.14 | encorafenib 0.023 | [3] 0.021 | [4] 0.029 | filanesib -0.192 | zotarolimus 0.006 | idasanutlin -0.024 | alisertib -0.022 | [5] -0.071 | gefitinib -0.024 | [6] 0.015 | lapatinib 0.013 | pictilisib 0.027

CLCN7 (UniProt P51798)
Sequence of UniProt P51798 (P51798 whole entry, looked up): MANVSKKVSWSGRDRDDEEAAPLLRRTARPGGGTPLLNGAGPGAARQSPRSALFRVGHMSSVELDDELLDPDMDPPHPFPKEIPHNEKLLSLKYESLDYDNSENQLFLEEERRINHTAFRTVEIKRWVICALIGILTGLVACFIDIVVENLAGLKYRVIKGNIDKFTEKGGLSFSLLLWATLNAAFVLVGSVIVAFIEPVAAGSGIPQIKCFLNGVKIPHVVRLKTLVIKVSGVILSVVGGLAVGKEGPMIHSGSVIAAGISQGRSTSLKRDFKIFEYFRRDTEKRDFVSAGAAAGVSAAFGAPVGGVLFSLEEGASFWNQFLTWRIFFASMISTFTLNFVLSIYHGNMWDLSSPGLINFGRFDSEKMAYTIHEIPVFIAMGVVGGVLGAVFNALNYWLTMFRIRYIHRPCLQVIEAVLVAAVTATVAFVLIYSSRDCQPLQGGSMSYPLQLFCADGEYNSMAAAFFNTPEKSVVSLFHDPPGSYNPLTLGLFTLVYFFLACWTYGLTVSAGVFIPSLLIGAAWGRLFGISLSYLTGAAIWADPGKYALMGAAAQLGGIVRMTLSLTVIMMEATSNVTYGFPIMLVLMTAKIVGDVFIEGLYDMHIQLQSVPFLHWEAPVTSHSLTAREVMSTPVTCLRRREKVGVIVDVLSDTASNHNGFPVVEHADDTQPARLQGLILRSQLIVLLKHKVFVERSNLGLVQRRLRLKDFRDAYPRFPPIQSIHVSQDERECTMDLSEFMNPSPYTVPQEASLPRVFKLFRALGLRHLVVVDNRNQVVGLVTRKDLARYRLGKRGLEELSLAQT
active: filanesib -0.294
inactive: saracatinib 0.004 | sotrastaurin -0.112 | alvocidib 0.007 | Tubastatin A -0.071 | [1] 0.044 | defactinib 0.025 | rucaparib -0.052 | [2] -0.156 | encorafenib 0.151 | [3] -0.04 | [4] 0.112 | zotarolimus 0.008 | idasanutlin -0.006 | alisertib -0.084 | [5] -0.077 | gefitinib -0.144 | [6] 0.023 | lapatinib -0.011

CD55 isoform 7 (UniProt P08174)
Sequence of UniProt P08174 (P08174 whole entry, looked up): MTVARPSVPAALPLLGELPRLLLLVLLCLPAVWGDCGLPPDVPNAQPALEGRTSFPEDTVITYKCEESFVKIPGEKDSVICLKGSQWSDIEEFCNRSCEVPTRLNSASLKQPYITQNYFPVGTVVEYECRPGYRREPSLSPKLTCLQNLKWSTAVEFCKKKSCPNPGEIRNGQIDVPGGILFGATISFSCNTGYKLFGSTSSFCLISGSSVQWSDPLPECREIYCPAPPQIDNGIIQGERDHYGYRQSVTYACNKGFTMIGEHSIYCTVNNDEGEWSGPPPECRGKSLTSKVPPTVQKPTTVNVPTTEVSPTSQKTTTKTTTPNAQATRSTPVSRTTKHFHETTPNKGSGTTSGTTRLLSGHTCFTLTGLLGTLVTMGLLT
inactive: saracatinib 0.06 | sotrastaurin -0.01 | alvocidib 0.03 | Tubastatin A 0.033 | [1] 0.012 | defactinib 0.007 | rucaparib 0.022 | [2] 0.028 | encorafenib -0.016 | [3] 0.039 | [4] -0.115 | filanesib 0.086 | zotarolimus 0.001 | idasanutlin 0.038 | alisertib -0.144 | [5] 0.012 | gefitinib 0.104 | [6] -0.136 | lapatinib 0.031 | pictilisib 0.005
